# COUP-TFII inh: NR2F2 transcriptional activity inhibitors, primary screen, cell-based, luciferase reporter, HEK293T, luminescence; COUP transcription factor 2 (Homo sapiens), P24468; HEK293T NGFI-A luciferase reporter; inhibition, % at 8.6 µM; 370,000 tested, 0.7% active;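 active = inhibition above a per-plate cutoff, mean inhibition of test wells between control levels plus 3 SD, cut at about 38% in these data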;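 note: cells cotransfected with COUP-TFII expression vector driving the NGFI-A reporter; 0% = median of COUP-TF2 test wells and 100% = reporter-only cells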
# SRC3 inh: SRC3 coactivator transcriptional activity inhibitors, primary screen, cell-based, luminescence. Nuclear receptor coactivator 3 (Homo sapiens), Q9Y6Q9. HEK293 GAL4-SRC3 luciferase reporter. inhibition, % at 3.6 µM. 360,000 tested, 0.17% active. AID 588352, 2011;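 active = inhibition above a per-campaign cutoff, the mean of all compounds plus 3 SD, cut at about 60% in these data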;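 note: 0% = DMSO-treated cells and 100% = gossypol-treated cells at 36 µM; higher means less SRC3-driven luciferase light from the GAL4 reporter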
# NR5A2 inv ag: LRH-1 (NR5A2) inverse agonists, primary screen, cell-based, luminescence, HEK293T, StAR-luciferase reporter | Nuclear receptor subfamily 5 group A member 2 (Homo sapiens), O00482 | LRH-1 transfected, 24 h | inhibition, % at 3.6 µM | 360,000 tested, 0.13% active | AID 602396, 2012;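 active = inhibition above the mean inhibition of all tested compounds plus 3 SD, cut at about 73% in these data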;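 note: 0% = DMSO wells and 100% = reporter-only cells lacking LRH-1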
# SRC2 inh: inhibition of GAL4-SRC2 driven luciferase reporter, primary screen, SRC2 inhibitor project, cell-based, luminescence | Nuclear receptor coactivator 2 (Homo sapiens), Q15596 | HEK293 GAL4-SRC2 luciferase reporter | inhibition, % at 9 µM | 370,000 tested, 0.17% active | AID 651957, 2012;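 active = inhibition above the mean inhibition of all tested compounds plus 3 SD, set per campaign, cut at about 52% in these data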;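 note: 0% = DMSO treated cells and 100% = cells given Gossypol at 36 µM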
# SRC1 inh: SRC1 coactivator transcriptional activity inhibitors, primary screen, cell-based, luminescence; HEK293 GAL4-SRC1 luciferase reporter; 360,000 tested, 0.12% active; inhibition, % at 3.6 µM; AID 588354, 2011;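 active = inhibition above the campaign mean plus 3 SD, with each screening campaign given its own cutoff, cut at about 60% in these data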;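 note: 0% = DMSO treated cells and 100% = gossypol at 36 µM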
# VP16 Luc counter: Gal4-VP16 luciferase reporter inhibitors, counter-screen for COUP-TFII antagonist project, cell-based, luminescence, HEK293. shares compounds with COUP-TFII inh. inhibition, % at 8.5 µM. 2,500 tested, 25% active. AID 687007, 2013; in the data active = inhibition above about 13%
# NR2F2 inh conf: NR2F2 transcriptional activity inhibitors, confirmation, cell-based, luciferase reporter, HEK293, triplicate. 2,500 tested, 45% active. HEK293 NGFI-A luciferase reporter, luminescence. shares compounds with COUP-TFII inh. AID 687008, 2013. inhibition, % at 8.5 µM;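 active = mean inhibition over three repeats above a set limit taken from the earlier primary screen, cut at about 38% in these data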;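 note: 100% = cells given the luciferase reporter alone without the COUP-TF2 vector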
# * = called active by the depositor; · = not tested or not shown. Compounds with a hit are over-represented: about 0.81% of the library has one in this group of screens.
SMILES,COUP-TFII inh,SRC3 inh,NR5A2 inv ag,SRC2 inh,SRC1 inh,VP16 Luc counter,NR2F2 inh conf
O=c1[nH]c(O)c(N=Nc2ccc3c(c2)OCCO3)c(=O)[nH]1,82*,69*,71,59*,67*,-6,64*
CN1CCN(Cc2cn(C)c3ccccc23)CC1CCO (stereo not drawn),-7,4,-21,1,-19,·,·
CC1C(OC(=O)CCC(=O)NC(C)(C)CO)O[C@H]2OC3(C)CC[C@H]4[C@H](C)CCC1C24OO3 (stereo partly drawn),46*,54,90*,6,55,7,50*
Cc1ccc(-c2nn(Cc3ccccc3)cc2C=O)cc1C,-13,-7,-49,-20,-31,·,·
CC(NC1CCCCC1)C(O)C12CC3CC(CC(C3)C1)C2 (stereo not drawn),-8,19,20,-14,2,·,·
O=C1NC2C(=CC(O)C(O)C2O)c2cc3c(c(O)c21)OCO3 (stereo not drawn),91*,94*,97*,68*,96*,25*,84*
CC1C(c2cccs2)=[N+]([O-])C(C)(C(=O)c2ccc(F)cc2)N1O (stereo not drawn),3,10,-12,-8,-12,·,·
CCN(CC)C1=NC(=[N+](CC)CC)c2ccccc21,45*,27,55,31,40,12,52*
CCC(C)N1Cc2ccccc2C1=N (stereo not drawn),9,17,8,-16,0,·,·
O=C(COc1ccccc1)N1CCN(Cc2c[nH]c3ccccc23)CC1,7,20,14,-5,-1,·,·
CCOC(=O)[C@]12Cc3cc(Cl)ccc3[C@H]1N(C(C)C)C(=O)c1ccccc12,41*,·,34,-4,·,21*,53*
CC1=NN(c2ccccc2)C(=O)C1/C=C1/C(=O)NC(=O)N(c2cc(C)cc(C)c2)C1=O (stereo not drawn),10,16,8,-34,2,·,·
CC(N=Cc1c(O)n(C2CC2)c(=S)[nH]c1=O)c1ccccc1 (stereo not drawn),12,14,5,2,5,·,·
Cc1ccccc1-n1c(/C=C/c2ccccn2)nc2ccccc2c1=O,6,-5,47,30,12,·,·
Cc1ccc(-c2cc(-c3ccc(C)cc3)[n+](C)o2)cc1,69*,54,66,-6,49,6,56*
O=[N+]([O-])c1ccc(N2CCOCC2)c2c1no[n+]2[O-],89*,91*,92*,97*,78*,62*,-105
Cn1nc(-c2ccc(OCC(=O)N3CCN(Cc4ccccc4)CC3)cc2)c2ccccc2c1=O,55*,8,38,14,-3,6,36
O=C(Nc1cccc(C(F)(F)F)c1)c1cccn(Cc2ccc3c(c2)OC(F)(F)O3)c1=O,-18,19,-12,0,3,·,·
Cn1cccc1CN1CCN(C(=O)COc2ccccc2)CC1,-9,-4,8,17,-14,·,·
O=C(COc1ccccc1)N1CCN(C2CCCC2)CC1,-1,-9,1,0,-35,·,·
c1ccc(-c2cc(-c3ccccc3)[n+](-c3ccccc3)c(-c3ccccc3)c2)cc1,73*,66*,57,17,35,15*,45*
N#CC1c2ccccc2-n2nncc2CN1Cc1cc(Cl)cc(Cl)c1 (stereo not drawn),84*,91*,93*,86*,83*,56*,64*
O=c1[nH]c(=S)[nH]c(O)c1N=Nc1ccc2c(c1)OCCO2,-3,-48,-68,-41,-116,·,·
O=C1NC2C(=CC(O)C(O)C2O)c2cc3c(cc21)OCO3 (stereo not drawn),78*,91*,97*,75*,94*,11,58*
CC1OC(OC2C=C3CCC4C(CCC5(C)C(c6ccc(=O)oc6)CCC45O)C3(C)CC2)C(O)C(OC2OC(CO)C(O)C(O)C2O)C1O (stereo not drawn),78*,88*,97*,70*,91*,54*,80*
SMILES,COUP-TFII inh,SRC3 inh,NR5A2 inv ag,SRC2 inh,SRC1 inh,VP16 Luc counter,NR2F2 inh conf
COc1ccc(CN2Cc3cnnn3-c3ccccc3C2c2ccccc2)cc1 (stereo not drawn),10,7,-9,15,12,·,·
O=c1ccc2cc3ccoc3c(O)c2o1,-19,11,2,24,-25,·,·
COC(=O)[C@@H]1[C@@H](C(=O)OC)C2(c3ccccc3-c3ccccc32)N(c2ccc(Cl)cc2)N1C#N,47*,48,13,12,7,50*,47*
CCOC(=O)[C@]12Cc3cc(Cl)ccc3[C@H]1N(C)C(=O)c1ccccc12,5,·,-46,3,·,·,·
C[C@]12CCC3C(CCC4=CC(O)CC[C@@]43/C=N/O)C1(O)CCC2C1=CC(=O)OC1 (stereo partly drawn),75*,71*,98*,50,78*,37*,68*
CCN(CC)CCN=Cc1c(O)n(Cc2ccco2)c(=O)[nH]c1=O,2,3,6,-11,-2,·,·
CC(C)CC(NC(=O)CCCNC(=O)CCC(=O)OC1O[C@H]2OC3(C)CC[C@H]4[C@H](C)CCC(C1C)C24OO3)C(=O)O (stereo partly drawn),46*,73*,84*,23,43,-3,45*
COC(=O)C1=C(C(=O)OC)C2OC1c1cc3ccccc3cc12,13,-50,-3,-13,-21,·,·
CC1OC(OC2C(O)CC(OC3C(O)CC(OC4CCC5(C)C(CCC6C5CCC5(C)C(C7=CC(=O)OC7)C(O)CC65O)C4)OC3C)OC2C)CC(O)C1O (stereo not drawn),21,49,35,9,35,·,·
C[C@H]1CCC/C=C/[C@@H]2C[C@H](O)C[C@H]2[C@@H](O)/C=C/C(=O)O1,53*,57,61,23,18,18*,31

# Screening data as filed in PubChem.
